High-throughput results deposited in PubChem BioAssay by several laboratories.
TIM10 inh: inhibits growth of TIM10 yeast strain; S. cerevisiae TIM10 strain growth, BacTiter-Glo luminescence, 24 h; actives 1.4% (n = 330,000); inhibition, % at 10 µM; AID 463195;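 active means inhibition of 40% or more at the single tested concentration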;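 further: wild-type TIM10 isogenic control strain grown at permissive 25 °C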
tim10-1 inh: inhibits growth of tim10-1 mutant yeast | actives 2.2% (n = 330,000) | AID 463190 | S. cerevisiae tim10-1 ts strain growth, BacTiter-Glo, 24 h | inhibition, % at 20 µM;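 active means inhibition of at least 40%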;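 further: mutant grown at 25 °C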
NLRP3 yeast inh: blocks the NALP3 inflammasome reconstituted in yeast | AID 2825 | actives 0.39% (n = 330,000) | Yeast reconstituted NLRP3/ASC/caspase-1, beta-gal luminescence, 24 h | inhibition, % at 10 µM;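 active means inhibition of 50% or more; inactive means inhibition below 50%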
SKKanGAS inh: SKKanGAS growth inhibition | S. pyogenes SKKanGAS, kanamycin growth, BacTiter-Glo, 6 h | inhibition, % at 7.5 µM | actives 1.3% (n = 300,000) | AID 1662;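 active means mean replicate score, as percent of positive control median, at least 50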;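 further: strain carries kanamycin resistance gene driven by streptokinase promoter and grows in 40 µg/ml kanamycin; loss of luminescence reflects streptokinase promoter inhibition or plain growth inhibition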
PfHsp90 yeast 2: growth inhibition of yeast expressing Plasmodium Hsp90 | inhibition, % at 9.4 µM | S. cerevisiae expressing PfHsp90, BacTiter-Glo ATP, 48 h; yeast lacking PDR1 and PDR3 efflux regulators | AID 504621 | actives 0.32% (n = 310,000);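 active means every replicate shows inhibition above about 80%, whatever the replicate mean, limit read from the data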
tim23-1 inh: inhibits growth of tim23-1 mutant yeast | S. cerevisiae tim23-1 growth, BacTiter-Glo luminescence, 24 h | inhibition, % at 20 µM | actives 1.3% (n = 330,000) | AID 463212;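 active means growth inhibition of the mutant yeast at or above 50%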;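 further: temperature-sensitive mutant grown at 25 °C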
tim10-1 confirm: tim10-1 yeast growth inhibition, confirmed | shares compounds with tim10-1 inh | S. cerevisiae tim10-1 ts strain growth, BacTiter-Glo, 24 h | inhibition, % at 20 µM | actives 56% (n = 7,400) | AID 463213;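 active means inhibition of yeast growth at or above a set limit in either of two repeat tests at 20 µM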;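 further: tim10-1 mutant grown at permissive 25 °C to find synthetic lethal compounds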
TIM10 conf: confirmation of TIM10 yeast growth inhibitors; actives 63% (n = 4,600); shares compounds with TIM10 inh; S. cerevisiae tim10 strain growth, BacTiter-Glo luminescence, 24 h; inhibition, % at 10 µM;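 active means inhibition of yeast growth at or above a set limit in either of two replicates at 10 µM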; further: this counterscreen used the strain with wild-type TIM10
Large screens that a line does not name were inactive (follow-up assays come after a bar, where shown). A selection: hits, their analogues and other compounds. The true share with any hit is near 4.6%.

O=C(CCc1ccc(Oc2cc([N+](=O)[O-])cc([N+](=O)[O-])c2)cc1)N1CCCCC1	TIM10 inh 53.7, tim10-1 inh 57.3 | tim10-1 confirm 35.0 | TIM10 conf 48.3
COc1ccc(NC(=O)c2cccc(S(=O)(=O)N3CCc4ccccc43)c2)cn1	TIM10 inh 45, tim10-1 inh 46 (no result: PfHsp90 yeast 2) | tim10-1 confirm 41 | TIM10 conf 40
COc1cc(OC)cc(-n2nnnc2SCC(=O)N2CCCc3ccccc32)c1	none
O=C(/C=C/c1cn(-c2ccccc2)nc1-c1cccnc1)c1ccco1	TIM10 inh 48, tim10-1 inh 57 (no result: PfHsp90 yeast 2) | tim10-1 confirm 48 | TIM10 conf 41
Cc1ccccc1CS(=O)(=O)c1nnc([C@H](Cc2ccccc2)NC(=O)OC(C)(C)C)o1	TIM10 inh 68, tim10-1 inh 72, PfHsp90 yeast 2 109 | tim10-1 confirm 51 | TIM10 conf 50
CCOC(=O)C1(CCCc2ccccc2)CCN(C(=O)CCc2cnn(C)c2)CC1	TIM10 inh 43, tim10-1 inh 53 | tim10-1 confirm 41 | TIM10 conf inactive
O=C1/C(=C/c2cccnc2)CC/C1=C\c1cccnc1	none
CN(CCCNC(=O)c1cc2c(Cl)nc3ccccc3c2s1)Cc1ccccc1	TIM10 inh 43.3, tim10-1 inh 52.6 | tim10-1 confirm 41.0 | TIM10 conf 44.4
COc1ccc(/C=C/C(=O)c2cc(F)ccc2OC(=O)c2ccccc2)cc1OC	TIM10 inh 48, tim10-1 inh 52 | tim10-1 confirm 48 | TIM10 conf inactive
O=C(NCc1ccc2c(c1)OCO2)c1nc(S(=O)(=O)Cc2ccccc2F)ncc1Cl	none
Cc1ccccc1NC(=O)Nc1ccc2c(c1)CCC2	none
COc1ccc(-c2nc(C)ncc2-c2ccc(Cl)cc2)c(O)c1	none
COc1cccc(NC(=O)C(C)Sc2nnc(C3CC3)n2C2CC2)c1 (stereo not drawn)	none (no result: SKKanGAS inh)
Oc1ccc(C2Nc3cccc4cccc(c34)N2)c(O)c1	TIM10 inh 41, tim10-1 inh 42 | tim10-1 confirm 44 | TIM10 conf 38
O=C(Cc1cccc(NC(=O)C2CCN(S(=O)(=O)c3cccc([N+](=O)[O-])c3)CC2)c1)Nc1cccc(C(=O)N2CCCCC2)c1	none (no result: TIM10 inh, tim10-1 inh, NLRP3 yeast inh, SKKanGAS inh, tim23-1 inh)
CC(C)N1CCC2(CC1)N=C(c1ccc3c(c1)OCO3)CC(c1cc(Cl)ccc1O)N2 (stereo not drawn)	TIM10 inh 50.6, tim10-1 inh 52.6, PfHsp90 yeast 2 120.5 | tim10-1 confirm 45.0 | TIM10 conf 50.8
O=C(CSCc1ccccc1Cl)Nc1ccc2c(c1)OCCO2	TIM10 inh 48, tim10-1 inh 44 | tim10-1 confirm 36 | TIM10 conf inactive
Cc1ccc(S(=O)(=O)N2CCC[C@H]2C(=O)OCC(=O)Nc2ccc3c(c2)OCO3)cc1	none (no result: SKKanGAS inh)
O=C(Nc1nc2ccc(Cl)cc2s1)C1CC1	TIM10 inh 45.9, tim10-1 inh 40.6 | tim10-1 confirm 42.8 | TIM10 conf 46.2
COc1ccc(C)cc1NC(=O)COC(=O)c1ccc([N+](=O)[O-])o1	TIM10 inh 88, tim10-1 inh 78 | tim10-1 confirm 74 | TIM10 conf inactive
COc1ccc(CN2[C@@H](CC(C)=O)c3ccc(/C=C/C(C)=O)cc3S2(=O)=O)cc1	TIM10 inh 55, tim10-1 inh 55 (no result: PfHsp90 yeast 2) | tim10-1 confirm 51 | TIM10 conf 55
CN(C)S(=O)(=O)c1cccc(NC(=S)Nc2ccc(Cl)cc2Cl)c1	none
O=C(Cc1ccc(Br)c2ccccc12)N/N=C/c1ccccn1	TIM10 inh 40, tim10-1 inh 41 | tim10-1 confirm inactive | TIM10 conf 32
COc1ccccc1-c1c(C)nn2c(N3CCCCCC3)cc(C)nc12	TIM10 inh 41, tim10-1 inh 56 | tim10-1 confirm 41 | TIM10 conf 34
COc1ccc(-c2cc(C(=O)N3CCN(c4ncccn4)CC3)c3ccccc3n2)cc1OC	none (no result: SKKanGAS inh)
COc1ccc(NC(=O)c2sccc2C)cn1	none
COC(=O)c1cc(NC(=O)c2c(F)c(F)c(F)c(F)c2F)cc(C(=O)OC)c1	none
CN(C)c1ccc(/C=N/n2c(COc3ccccc3)n[nH]c2=S)cc1	none
Cc1nc(Nc2ccccc2)sc1C(=O)c1ccccc1	none
CCOC(=O)c1cnc2c(ccc3ccccc32)c1NCCN(C)C	TIM10 inh 77, tim10-1 inh 55 | tim10-1 confirm 50 | TIM10 conf 50
Cc1cccc(NC(=O)c2cc3n(n2)C(C(F)(F)F)CC(c2ccc4c(c2)OCO4)N3)c1 (stereo not drawn)	TIM10 inh 62, tim10-1 inh 41, SKKanGAS inh 50 | tim10-1 confirm 47 | TIM10 conf 60
CC1=C2C3OC(=O)C(C)[C@@H]3CC[C@](C)(O)C2C2C3C4C5(C12)[C@H]1OC(=O)[C@@H](C)C1CC[C@]4(C)O[C@]5(C)[C@@H]3O (stereo partly drawn)	none
Oc1cccc(NC(=S)N=Nc2c(O)[nH]c3ccccc23)c1	none
COc1ccc(CCN(C)C(=S)Nc2ccc(SC(F)F)cc2)cc1OC	none
Nc1nc(-c2ccc(Br)s2)c(Br)s1	TIM10 inh 52, tim10-1 inh 54 | tim10-1 confirm 36 | TIM10 conf inactive
O=C(NC(=S)Nc1nc2c(s1)CSc1ccccc1-2)c1ccccc1	TIM10 inh 44.0, tim10-1 inh 48.2 | tim10-1 confirm inactive | TIM10 conf 29.9
O=C(CSc1nc(-c2ccccc2)cs1)Nc1ccccc1[N+](=O)[O-]	none
COC(=O)c1cc2c(n1S(=O)(=O)c1ccc(C)cc1)C(=O)C(=O)c1[nH]cc(C(=O)OCc3ccccc3)c1-2	none (no result: TIM10 inh, tim10-1 inh, NLRP3 yeast inh, SKKanGAS inh, tim23-1 inh)
Cc1nc2c3cc(F)ccc3n(Cc3ccccc3)c2s1	TIM10 inh 48, tim10-1 inh 45 | tim10-1 confirm 36 | TIM10 conf 37
Cc1cc(C)c2c(-n3cccc3)c(C(=O)NNS(=O)(=O)c3ccc(Br)cc3)sc2n1	TIM10 inh 41, tim10-1 inh 41, SKKanGAS inh 59 (no result: PfHsp90 yeast 2) | tim10-1 confirm 44 | TIM10 conf inactive
O=C(COC(=O)C1CCN(c2ccc(C(F)(F)F)cn2)CC1)NCc1cccc(Cl)c1	none (no result: SKKanGAS inh)
Cc1ccc(/C(N)=N/OC(=O)c2ccco2)cc1	TIM10 inh 51.9, tim10-1 inh 46.2 (no result: PfHsp90 yeast 2) | tim10-1 confirm 34.3 | TIM10 conf 37.2
Cn1c(SCc2c(Cl)cccc2Cl)nnc1-c1cccs1	TIM10 inh 48, tim10-1 inh 48 (no result: SKKanGAS inh) | tim10-1 confirm 35 | TIM10 conf 34
COc1ccccc1C(c1nnnn1CCc1ccccc1)N1CCCCCC1 (stereo not drawn)	TIM10 inh 43.4, tim10-1 inh 42.5 | tim10-1 confirm inactive | TIM10 conf inactive
CC(=O)Oc1ccc(C2=Cc3ccc(OC(C)=O)cc3OC2C)cc1 (stereo not drawn)	none (no result: TIM10 inh, tim10-1 inh, NLRP3 yeast inh, SKKanGAS inh, tim23-1 inh)
CC(C)CCN1CCN(Cc2ccc(C#CCCO)cc2)CC1CCO (stereo not drawn)	none
